According to paper PMC9838217, “Structure of SALL4 zinc finger domain reveals link between AT-rich DNA binding and Okihiro syndrome”:
Substitutions are numbered along the chain they refer to.

Experiments:
Assay in all cases: HT-SELEX; high values mean tight binding
Details in all cases: protein: recombinant; vector His6-GST; dsDNA, one strand shown
[1] = molecular target: T1, SALL4 ZFC4 WT (HT-SELEX) (Mus musculus, UniProt Q8BX22 870-940)
T1 sequence: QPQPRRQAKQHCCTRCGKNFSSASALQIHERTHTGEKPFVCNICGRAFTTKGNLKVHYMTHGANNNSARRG
In short: (§1)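 Up to 6 cycles of selection were run in triplicate. In each, purified recombinant mouse SALL4 zinc finger cluster 4 (residues 870–940, 1 µg) was incubated with library DNA (1.5 µg first cycle, 200 ng later) in 100 µl of 10 mM Tris–HCl pH 7.5, 50 mM NaCl, poly(dI-dC), DTT for 10 min at room temperature, then complexes were captured on Ni2+ beads, washed and PCR-amplified; final pools were MiSeq-sequenced and scanned for 6-mers. Binding signal is each canonical k-mer's read fraction as fold change versus the initial random library.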

[2] = molecular target: T2, SALL4 ZFC4 R900W (HT-SELEX) (Mus musculus, UniProt Q8BX22 870-940, R900W)
T2 sequence: T1 sequence with R31W
In short: as §1

[3] = molecular target: T3, SALL4 ZFC4 G921D (HT-SELEX) (Mus musculus, UniProt Q8BX22 870-940, G921D)
T3 sequence: T1 sequence with G52D
In short: as §1

Sequence	binding signal [1] [fold-change vs cycle 0]	binding signal [2] [fold-change vs cycle 0]	binding signal [3] [fold-change vs cycle 0]
ATCGAG	0.776 ± 0.0249	0.873 ± 0.0248	0.967 ± 0.0375
ACTTTA	1.93 ± 0.117	1.99 ± 0.146	1.75 ± 0.227
ACAGGG	0.493 ± 0.038	0.569 ± 0.0399	0.639 ± 0.0358
GGAGGA	0.577 ± 0.0578	0.669 ± 0.0435	0.733 ± 0.0247
ACCTAT	1.37 ± 0.0376	1.45 ± 0.0775	1.43 ± 0.0809
TACTAA	2.076 ± 0.0175	2.12 ± 0.0758	1.87 ± 0.135
TCACGA	0.737 ± 0.0222	0.841 ± 0.0178	0.889 ± 0.0148
ACCCTC	0.489 ± 0.00987	0.562 ± 0.0409	0.66 ± 0.0504
AGCGAG	0.337 ± 0.0112	0.393 ± 0.0228	0.519 ± 0.0797
CTAAAG	1.22 ± 0.0556	1.43 ± 0.0823	1.34 ± 0.112
ATCCCA	0.89 ± 0.0366	0.976 ± 0.0258	0.979 ± 0.0303
GTGGTA	0.757 ± 0.0708	0.849 ± 0.0366	0.874 ± 0.0298
GCTACC	0.35 ± 0.0217	0.419 ± 0.0155	0.543 ± 0.0413
CCGAAA	0.495 ± 0.0231	0.559 ± 0.0265	0.66 ± 0.0717
AGTGGG	0.455 ± 0.0261	0.528 ± 0.0236	0.608 ± 0.0502
TACATA	2.44 ± 0.175	2.02 ± 0.121	1.78 ± 0.178
ATCTTG	1.3 ± 0.0534	1.44 ± 0.0813	1.38 ± 0.0795
ATTGCC	0.502 ± 0.0233	0.566 ± 0.0263	0.699 ± 0.0539
CAGGTC	0.406 ± 0.041	0.487 ± 0.0258	0.603 ± 0.0536
AACTAA	2.02 ± 0.0351	2.07 ± 0.133	1.82 ± 0.176

Sequence	binding signal [1] [fold-change vs cycle 0]	binding signal [2] [fold-change vs cycle 0]	binding signal [3] [fold-change vs cycle 0]
AAGAGT	1.418 ± 0.0105	1.59 ± 0.0431	1.48 ± 0.0973
ACCATC	0.858 ± 0.0322	0.944 ± 0.0334	0.994 ± 0.0236
AAACGC	0.392 ± 0.00979	0.449 ± 0.0166	0.58 ± 0.0501
AATGGC	0.467 ± 0.0217	0.534 ± 0.0101	0.662 ± 0.067
CTGGTC	0.403 ± 0.00696	0.499 ± 0.0159	0.601 ± 0.0523
GGTCCA	0.375 ± 0.0292	0.456 ± 0.0245	0.558 ± 0.0709
ACTAGA	1.39 ± 0.0596	1.52 ± 0.0902	1.41 ± 0.142
AAGCAA	1.18 ± 0.0487	1.24 ± 0.0583	1.23 ± 0.0475
AATGAA	2.19 ± 0.104	2.17 ± 0.105	1.89 ± 0.135
CCCTGA	0.494 ± 0.0131	0.574 ± 0.0156	0.665 ± 0.0261
CAAGGA	0.866 ± 0.0298	1.02 ± 0.0119	1.01 ± 0.0394
ATTCAC	1.32 ± 0.0734	1.45 ± 0.0876	1.38 ± 0.121
GTAGGA	0.827 ± 0.0404	0.946 ± 0.029	0.948 ± 0.0466
GGGGAA	0.462 ± 0.0251	0.532 ± 0.0365	0.614 ± 0.0545
CTACAA	1.17 ± 0.0183	1.29 ± 0.0465	1.24 ± 0.0556
AAGTAG	1.32 ± 0.0481	1.52 ± 0.0706	1.39 ± 0.0907
ATAAAG	2.23 ± 0.104	2.12 ± 0.11	1.79 ± 0.17
AACCTG	0.802 ± 0.0637	0.917 ± 0.053	0.952 ± 0.0288
AACGGT	0.689 ± 0.0523	0.7682 ± 0.0076	0.832 ± 0.0229
AAATAC	1.75 ± 0.12	1.68 ± 0.0912	1.59 ± 0.0866

Sequence	binding signal [1] [fold-change vs cycle 0]	binding signal [2] [fold-change vs cycle 0]	binding signal [3] [fold-change vs cycle 0]
CCTTAA	1.32 ± 0.0558	1.49 ± 0.018	1.37 ± 0.0901
GGATAC	0.871 ± 0.0477	1.02 ± 0.0352	1.03 ± 0.0426
AAATTA	3.81 ± 0.372	2.45 ± 0.183	2.13 ± 0.261
ATTTCC	1.33 ± 0.0842	1.28 ± 0.0652	1.25 ± 0.0764
ATTTTG	1.66 ± 0.083	1.5 ± 0.0395	1.44 ± 0.0553
CCATAA	1.51 ± 0.0387	1.36 ± 0.0383	1.28 ± 0.051
GGGTTA	0.864 ± 0.0423	0.939 ± 0.0501	0.958 ± 0.0312
AACGAG	0.782 ± 0.0393	0.894 ± 0.0693	0.934 ± 0.0683
AGGTTA	1.49 ± 0.0813	1.57 ± 0.127	1.44 ± 0.162
AGAGCA	0.756 ± 0.0413	0.893 ± 0.0729	0.98 ± 0.0193
CTAACC	0.863 ± 0.0299	0.983 ± 0.0562	1.01 ± 0.0396
AACGAC	0.568 ± 0.0525	0.668 ± 0.0478	0.771 ± 0.0138
CAGCAG	0.333 ± 0.0334	0.387 ± 0.024	0.523 ± 0.0543
GGTCAC	0.432 ± 0.0454	0.512 ± 0.0261	0.662 ± 0.0597
CTACGA	0.656 ± 0.0504	0.762 ± 0.0209	0.827 ± 0.0362
ATCCTC	0.944 ± 0.0401	1.06 ± 0.0699	1.09 ± 0.0423
CGAAAA	0.827 ± 0.0572	0.851 ± 0.0107	0.912 ± 0.0336
ATTCTG	1.27 ± 0.0284	1.35 ± 0.0356	1.28 ± 0.0492
GGTACC	0.421 ± 0.0151	0.521 ± 0.0308	0.608 ± 0.0352
AAATGA	2.02 ± 0.088	1.91 ± 0.0687	1.75 ± 0.132
